Laboratory results published in PubChem BioAssay.
A number with no mark means an inactive call. How the calls were made is not given here.

Target: Pantothenate synthetase (Mycobacterium tuberculosis (strain ATCC 25618 / H37Rv)) (UniProt P9WIL5)
Test: Recombinant Mtb pantothenate synthetase (PanC) inhibitors, coupled enzyme, confirmatory (AID 375);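 further: 0% = full reaction with vehicle and 100% = no enzyme background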
Conditions: coupled enzyme assay; at 10 µM, active compounds read high

Pantothenate synthetase (Mycobacterium tuberculosis (strain ATCC 25618 / H37Rv)), sequence (P9WIL5 whole entry, looked up): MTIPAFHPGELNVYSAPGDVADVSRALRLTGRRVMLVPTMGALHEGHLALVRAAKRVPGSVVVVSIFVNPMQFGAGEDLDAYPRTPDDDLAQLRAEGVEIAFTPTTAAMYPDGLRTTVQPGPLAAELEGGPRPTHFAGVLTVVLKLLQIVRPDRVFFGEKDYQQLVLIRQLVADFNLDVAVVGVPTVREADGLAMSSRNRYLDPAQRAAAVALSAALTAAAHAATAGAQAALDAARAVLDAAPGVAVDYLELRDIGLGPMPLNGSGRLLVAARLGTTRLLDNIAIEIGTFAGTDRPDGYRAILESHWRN

SMILES	inhibition [%]
CO[C@@]1(NC(=O)CSCC#N)C(=O)N2C(C(=O)O)=C(CSc3nnnn3C)CS[C@@H]21	0
COc1ccccc1NC(=O)C1CC(=O)N(c2ccc(F)cc2)C1 (stereo not given)	0
O=C(CC(CC(=O)c1ccccc1)C(=O)O)c1ccccc1	3
Cc1ccccc1N(CC(=O)NCC1CCCO1)C(=O)C1(C)CC(=O)N=C2C=CC=CN21 (stereo not given)	0
Cc1nc2ccccc2n1CCC(=O)Nc1cccc(F)c1	4
Clc1ccc(Cn2ncc3c(NCc4cccnc4)ncnc32)cc1	0
CCOC(=O)c1nn(-c2sc(C(=O)OC)c(C)c2C(=O)OC)cc1O	18
COCCN(CCOC)C(=O)CCn1c(=O)oc2ccccc21	0
CC1(C)OC(=O)N(c2cccnc2)C1(C)O (stereo not given)	3
COC(=O)c1cc(Br)c(=O)n(CCC2=CCCCC2)c1	0
CCN(CC(=O)NC1CCS(=O)(=O)C1)C(=O)C(c1ccccc1)c1ccccc1 (stereo not given)	1
O=c1[nH]c2ccc(S(=O)(=O)N3CCN(C4CCCCC4)CC3)cc2[nH]c1=O	1
COc1ccc(OC)c(C(=O)COC(=O)c2cc(C)oc2C)c1	11
c1ccc(OCCOc2ncnc3sccc23)cc1	0
CCCc1nnc2n1N=C(c1ccc(-c3cc(Cl)ccc3Cl)o1)CS2	0
Cc1cc(Cl)ccc1OCCCC(=O)N1CCOCC1	0
O=C1C(CCS(=O)c2ccccc2)C(=O)N(c2ccccc2)N1c1ccccc1 (stereo not given)	0
O=C(CN1C(=O)NC2(CCCCC2)C1=O)Nc1ccc(S(=O)(=O)N2CCOCC2)cc1	5
O=C(Nc1ccc2c(c1)OCO2)c1cc2ncc(Br)cn2n1	3
Cc1[nH]nc(N=CC2=C(O)CC(C)(C)CC2=O)c1-c1ccccc1	5

SMILES	inhibition [%]
Cc1cc(CN2CCN(CCC#N)CC2)c(O)c(C2(C)CCCCC2)c1	0
Cc1ccc(S(=O)(=O)C2(C(=O)Nc3nccs3)CC2)cc1	0
CC(C)CN(CC(C)C)C(=O)C12CCC(C)(C(=O)C1)C2(C)C (stereo not given)	3
CCOC(=O)CSc1nc2c(c(-c3ccc(C)o3)c1C#N)CCCC2	0
CCNC(=O)Cn1cnc2c1c(=O)n(C)c(=O)n2C	0
Cc1ccc(NC(=O)CS(=O)CC(=O)NCC2CCCO2)cc1 (stereo not given)	0
CC1NC2(C(=O)N(Cc3ccccc3)c3ccccc32)C2C(=O)N(c3ccccc3)C(=O)C12 (stereo not given)	0
CCOC(=O)N1CCC(NC(=O)C2CCN(S(=O)(=O)c3cccc4cccnc34)CC2)CC1	0
COC(=O)C1=C(C)Nc2nnnn2C1c1cccs1 (stereo not given)	8
CCCNC(=O)C1CN(S(=O)(=O)c2ccccc2)CCN1S(=O)(=O)c1ccccc1 (stereo not given)	0
CCC1(CC)C(=O)C(C)(C)C(=O)OC1c1cccs1 (stereo not given)	0
Cc1ccc(C2c3sc(=O)[nH]c3SC3C(=O)NC(=O)C32)cc1 (stereo not given)	0
Cn1c(SCC(=O)N2CCN(c3cccc(Cl)c3)CC2)nnc1-c1ccncc1	0
O=C(CCN1C(=O)COc2ccccc21)N1CCN(c2ccccn2)CC1	0
COCCNC(=O)C(C)N(c1ccc(Oc2ccccc2)cc1)S(C)(=O)=O (stereo not given)	0
COc1ccccc1N1CCN(c2cc(=O)n(Cc3ccc(F)cc3)c(=O)[nH]2)CC1	0
CCCCn1c(CN2CCN(c3ccc(F)cc3)CC2)nc2c1c(=O)n(C)c(=O)n2C	2
CCOC(=O)c1ccc(N2C(=O)CC(NC3CCN(C(=O)c4ccc(F)cc4)CC3)C2=O)cc1 (stereo not given)	1
COc1cccc(OCC(O)CN2CCN(CCO)CC2)c1 (stereo not given)	0
CC(C)(S)[C@@H](N)C(=O)O	4
